Data on 5 compounds can be found in PubChem BioAssay.

The nature of test [1]: optical density shifts of acrAB sulA E. coli – strain DRC41, OD650, 48 h, E. coli filamentation inducer project, primary screen (AID 1152).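 Also: E. coli MC1000 strain DRC41 lacking acrAB efflux pump and sulA.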 Conditions: higher = more signal, called active from +8 up or from −8 down.
The nature of test [2]: probe aLefty1 binding on compound microarray – biochemical, small-molecule microarray, 635/667 nm fluorescence, primary screen (AID 1153).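 Also: score merges spot fluorescence with signal-to-noise ratio from the scanned slide images.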 To be noted: higher = more signal.
Test [3] can be described thus: plasmodial surface anion channel blockers, osmotic lysis – cell-based, P. falciparum Indochina, OD700, 1 h, primary screen (AID 1154). To be noted: P. falciparum Indochina infected RBC osmotic lysis, higher = more signal, called active from +8 up or from −8 down.
Test [4] in a line: plasmodial surface anion channel blockers, osmotic lysis – cell-based, P. falciparum Indochina, OD700, 2 h, primary screen (AID 1155).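 Also: lysis reports solute entry through the parasite surface anion channel PSAC.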 To be noted: P. falciparum Indochina infected erythrocytes, higher = more signal, called active from +8 up or from −8 down.
A short description of test [5]: changes in parasitized red cell lysis, either direction – P. falciparum Indochina, OD700, 3 h, PSAC antagonist project, primary screen (AID 1156). To be noted: P. falciparum-infected erythrocytes, osmotic lysis, higher = more signal, called active from +8 up or from −8 down.
Test [6] in a line: plasmodial surface anion channel blockers, osmotic lysis – cell-based, P. falciparum Indochina, OD700, 18 h, primary screen (AID 1157). To be noted: P. falciparum Indochina infected erythrocytes, osmotic lysis OD700, 18 h; higher = more signal, called active from +8 up or from −8 down.
Test [7] can be described thus: S6 kinase pathway phospho-S6 level changes – cell-based, A549, cytoblot, luminescence, serum-stimulated, primary screen (AID 1158).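 Also: serum-stimulated A549 lung adenocarcinoma cells; signal is phosphorylated S6 detected by cytoblot immunostaining with HRP secondary.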 To be noted: 5 h, higher = more signal.
Test [8] concerns the target NADPH oxidase 2 (Homo sapiens) (UniProt P04839). The test can be described thus: compounds shifting NOX2 Amplex Red fluorescence – cell-based, HEK293-NOX2, PMA-stimulated, NOX inhibitor project, primary screen (AID 1159). Also: test concentration not given here. To be noted: 45 min, higher = more signal, called active from +8 up or from −8 down.
The target in test [9] is NADPH oxidase 4 (Homo sapiens) (UniProt Q9NPH5). The test can be described thus: compounds shifting NOX4 Amplex Red fluorescence – cell-based, HEK293-NOX4, tetracycline-induced, NOX inhibitor project, primary screen (AID 1160). Conditions: HEK293-NOX4, Amplex Red H2O2 fluorescence, 45 min; higher = more signal, called active from +8 up or from −8 down.
The target in test [10] is NADPH oxidase 5 (Homo sapiens) (UniProt Q96PH1). The test can be described thus: compounds shifting NOX5 Amplex Red fluorescence – cell-based, HEK293-NOX5, NOX inhibitor project, primary screen (AID 1161). To be noted: HEK293-NOX5, ionomycin, 45 min, higher = more signal.
A short description of test [11]: compound effects on lung adenocarcinoma cell viability – A549, calcein-AM fluorescence, 48 h, basal, profiling panel (AID 1162). Also: test concentration not given here. Conditions: higher = more signal.
The nature of test [12]: compound effects on differentiated 3T3-L1 adipocyte viability – cell-based, 3T3-L1 adipocytes, calcein-AM fluorescence, 48 h, basal, profiling panel (AID 1163). Also: test concentration not given here. To be noted: 3T3-L1 adipocytes viability, higher = more signal.
Test [13] is described as follows: compound effects on hepatocellular carcinoma cell viability – HepG2, calcein-AM fluorescence, 48 h, basal, profiling panel (AID 1164). Also: test concentration not given here. To be noted: higher = more signal.
A short description of test [14]: compound effects on multiple myeloma cell viability – MM1S, calcein-AM fluorescence, 48 h, basal, profiling panel (AID 1165). Also: test concentration not given here. Conditions: higher = more signal.
Test [15] can be described thus: calcein-AM signal in unstimulated myeloma cells – cell-based, calcein-AM fluorescence, 48 h, PK04 Diversity Set, profiling panel (AID 1166).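 Also: cells grown under basal conditions without added stimulus; test concentration not given here.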 Conditions: RPMI8226 myeloma viability, higher = more signal.
Test [16] is described as follows: JC-1 mitochondrial signal, unstimulated HepG2 cells – cell-based, JC-1 fluorescence, 24 h, 100 nL compound, profiling panel (AID 1167). Also: test concentration not given here. To be noted: HepG2 mitochondrial potential, higher = more signal.
The nature of test [17]: JC-1 mitochondrial signal, unstimulated adipocytes – cell-based, JC-1 fluorescence, 3T3-L1 adipocytes, 24 h, 100 nL compound, profiling panel (AID 1168). Also: test concentration not given here. Conditions: JC-1 mitochondrial fluorescence, higher = more signal, called active from +8 up or from −8 down.
Test [18] in a line: JC-1 mitochondrial signal, unstimulated myeloma cells – cell-based, JC-1 fluorescence, RPMI8226, 24 h, 100 nL compound, profiling panel (AID 1169). Also: test concentration not given here. Conditions: JC-1 mitochondrial potential fluorescence, higher = more signal.
The nature of test [19]: JC-1 mitochondrial signal, unstimulated MM1S myeloma – cell-based, JC-1 fluorescence, 24 h, 100 nL compound, profiling panel (AID 1170). Also: test concentration not given here. To be noted: MM1S mitochondrial potential, higher = more signal.
The nature of test [20]: resazurin metabolic signal in A549 cells – cell-based, resazurin fluorescence, 24 h, PK04 Diversity Set, profiling panel (AID 1171). Also: test concentration not given here. To be noted: A549 viability, higher = more signal, called active from +8 up or from −8 down. Background: Resazurin is reduced to fluorescent resorufin, in cell work by metabolically active cells.

Activity calls are given as the source filed them.

Chain of NADPH oxidase 2 (Homo sapiens) (P04839 whole entry, looked up): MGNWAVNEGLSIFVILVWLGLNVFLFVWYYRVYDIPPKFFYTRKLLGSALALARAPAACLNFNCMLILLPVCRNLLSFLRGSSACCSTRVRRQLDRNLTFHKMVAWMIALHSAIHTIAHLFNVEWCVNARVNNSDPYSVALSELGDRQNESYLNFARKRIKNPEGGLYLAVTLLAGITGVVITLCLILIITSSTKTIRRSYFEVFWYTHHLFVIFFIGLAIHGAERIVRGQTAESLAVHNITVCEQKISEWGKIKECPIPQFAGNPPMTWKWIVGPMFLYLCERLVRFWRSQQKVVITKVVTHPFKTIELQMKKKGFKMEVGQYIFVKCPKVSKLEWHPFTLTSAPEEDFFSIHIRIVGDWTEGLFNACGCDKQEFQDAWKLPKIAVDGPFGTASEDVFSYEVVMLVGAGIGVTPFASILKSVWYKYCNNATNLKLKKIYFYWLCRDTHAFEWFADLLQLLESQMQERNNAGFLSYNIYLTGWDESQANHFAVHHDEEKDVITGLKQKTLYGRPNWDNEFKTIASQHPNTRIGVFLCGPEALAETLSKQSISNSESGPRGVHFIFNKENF
Chain of NADPH oxidase 4 (Homo sapiens) (Q9NPH5 whole entry, looked up): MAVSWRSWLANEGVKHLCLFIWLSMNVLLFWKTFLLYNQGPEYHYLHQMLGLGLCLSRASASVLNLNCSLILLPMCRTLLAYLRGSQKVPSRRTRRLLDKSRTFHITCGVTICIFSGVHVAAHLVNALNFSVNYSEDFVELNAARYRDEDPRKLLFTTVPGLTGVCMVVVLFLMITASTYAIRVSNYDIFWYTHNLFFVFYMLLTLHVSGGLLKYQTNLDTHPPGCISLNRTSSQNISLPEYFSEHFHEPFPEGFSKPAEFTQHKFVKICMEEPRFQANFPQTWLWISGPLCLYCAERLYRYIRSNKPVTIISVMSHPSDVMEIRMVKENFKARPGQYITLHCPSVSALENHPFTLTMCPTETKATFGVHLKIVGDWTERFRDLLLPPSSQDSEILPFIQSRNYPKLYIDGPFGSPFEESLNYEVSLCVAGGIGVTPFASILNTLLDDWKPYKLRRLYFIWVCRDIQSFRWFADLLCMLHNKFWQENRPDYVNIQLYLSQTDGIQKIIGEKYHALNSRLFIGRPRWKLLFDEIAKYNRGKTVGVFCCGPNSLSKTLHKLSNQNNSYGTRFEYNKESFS
Chain of NADPH oxidase 5 (Homo sapiens) (Q96PH1 whole entry, looked up): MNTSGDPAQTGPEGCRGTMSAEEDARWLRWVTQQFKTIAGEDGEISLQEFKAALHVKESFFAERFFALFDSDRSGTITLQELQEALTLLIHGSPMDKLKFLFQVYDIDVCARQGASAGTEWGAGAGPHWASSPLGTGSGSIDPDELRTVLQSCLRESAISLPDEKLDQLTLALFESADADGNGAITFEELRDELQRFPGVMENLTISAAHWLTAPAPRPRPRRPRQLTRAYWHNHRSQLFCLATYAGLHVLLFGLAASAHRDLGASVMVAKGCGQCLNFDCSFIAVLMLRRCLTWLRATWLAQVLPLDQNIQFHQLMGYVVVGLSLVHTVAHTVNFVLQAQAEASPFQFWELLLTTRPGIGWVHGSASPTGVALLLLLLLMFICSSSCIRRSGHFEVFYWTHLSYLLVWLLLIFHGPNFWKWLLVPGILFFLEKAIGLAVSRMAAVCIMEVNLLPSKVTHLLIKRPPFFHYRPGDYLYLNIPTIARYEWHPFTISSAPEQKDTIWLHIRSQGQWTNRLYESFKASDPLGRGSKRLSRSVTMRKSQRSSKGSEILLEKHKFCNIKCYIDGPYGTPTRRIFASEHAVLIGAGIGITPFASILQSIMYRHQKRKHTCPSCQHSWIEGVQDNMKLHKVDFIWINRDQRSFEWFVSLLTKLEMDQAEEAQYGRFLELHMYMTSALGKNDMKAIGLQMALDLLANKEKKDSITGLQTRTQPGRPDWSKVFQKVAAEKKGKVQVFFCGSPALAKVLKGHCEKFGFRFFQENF

With `CCN(CC)c1ccc(N2CC=CC34O[C@@H]5C=CCOC(=O)[C@@H]5[C@H]3C(=O)N(CCO)[C@@H]4C2=O)cc1` (stereo not given in full), the z-score is 1.51 (inactive) in [1]; 0.116 (inactive) in [3]; 0.0907 (inactive) in test [4]; 0.714 (inactive) in test [5]; -0.0665 (inactive) in test [6]; -0.221 in [7]. Further, the z-score was -0.0361 (inactive) in test [8]; 0.364 (inactive) in [9]; 0.613 in test [10]; 1.22 in test [11]; 0.273 in [12]; 0.662 in test [13]. The z-score was -0.783 in test [14]; 0.38 in test [15]; 0.396 in test [16]; 0.537 (inactive) in test [17]; -0.0585 in test [18]; 0.0601 in [19]. In addition, the z-score in [20] was 0.588 (inactive). The composite z-score in test [2] was 0.0434.
Take `CC(C)C[C@@H]1NC(=O)[C@H]2C[C@@H](C(=O)NCCCCCNC(=O)CS)[C@@H](c3ccc(O)cc3)N2C1=O`: the z-score in [1] was 0.213 (inactive); in test [3], 3.25 (inactive); in [4] it was 0.945 (inactive); in test [5], 0.256 (inactive); in test [6], 0.277 (inactive); in [7], -0.277. The z-score is 1 (inactive) in [8]; -0.828 (inactive) in [9]; 0.918 in test [10]; -0.286 in [11]; 0.709 in [12]; -0.724 in test [13]. Besides, the z-score in test [14] was -1.04; in test [15], -1.36; in [16] it was -0.686; in [17], -0.372 (inactive); in test [18], -0.113; in test [19], -0.611. Moreover, the z-score in [20] is -0.858 (inactive). Moreover, in [2], the composite z-score is -0.549.
As for `C=CCC(OC(C)=O)[C@@H]1[C@@H](N(Cc2ccc(-c3cccc(C(F)(F)F)c3)o2)C(=O)c2cccc3ccccc23)c2cc(OCCCO)ccc2N1C(=O)c1ccc2ccccc2c1` (stereo not given in full), the z-score in [1] is -0.0766 (inactive); in test [3] it was 0.785 (inactive); in test [4], 0.434 (inactive); in [5], 2.22 (inactive); in test [6], 0.286 (inactive); in test [7], 0.813. Further, the z-score was -2.13 (inactive) in test [8]; -1.74 (inactive) in [9]; -1.76 in [10]; 0.281 in [11]; 2.03 in test [12]; 0.723 in test [13]. The z-score in [14] was -0.21; in [15], -1.99; in test [16], 2.7; in test [17] it was -0.689 (inactive); in test [18], -0.556; in [19], -0.102. Further, the z-score in test [20] is -0.453 (inactive). The compound further yielded a composite z-score in test [2] of 0.179.
Consider `CC(C)C[C@@H]1NC(=O)C([C@@H](C)OCc2ccccc2)NC(=O)[C@@]23C(=O)N[C@@H](Cc4ccccc4)C2[C@H](C)[C@@]2(C)O[C@H]2C3/C=C/CC/C=C/CNC1=O` (stereo not given in full), for which the z-score was 0.757 (inactive) in [1]; 1.35 (inactive) in [3]; -0.601 (inactive) in test [4]; -0.0722 (inactive) in test [5]; -1.61 (inactive) in test [6]; 0.189 in test [7]. Also, the z-score was 0.681 (inactive) in [8]; 0.98 (inactive) in [9]; -0.24 in test [10]; -0.638 in test [11]; 1.58 in test [12]; 0.0538 in test [13]. Moreover, the z-score was -1.31 in test [14]; -2.32 in [15]; 2 in [16]; 0.17 (inactive) in [17]; -0.478 in test [18]; -0.638 in [19]. Further, the z-score in [20] was -0.785 (inactive). The compound also came in with a composite z-score in test [2] of -0.164.
With `O=C1O[C@@H](c2ccccc2)[C@@H](c2ccccc2)N2[C@@H](c3ccc(O)cc3)[C@]3(C(=O)Nc4ccc(C#CC5=CCCCC5)cc43)[C@@H](C(=O)N3CCCCCCC3)[C@H]12`, the z-score in [1] is 1.3 (inactive); in test [3] it was -0.781 (inactive); in test [4], -1.2 (inactive); in [5], -0.993 (inactive); in test [6] it was -2.4 (inactive); in [7], 2.98. In addition, the z-score in test [8] is 0.682 (inactive); in test [9] it was 0.597 (inactive); in test [10] it was 1.56; in test [11], -0.361; in [12] it was 0.967; in [13] it was 0.606. Besides, the z-score was 0.212 in test [14]; -1.72 in [15]; 0.41 in [16]; 0.571 (inactive) in [17]; -0.527 in test [18]; 0.135 in test [19]. The z-score in [20] is -0.77 (inactive). Also, the composite z-score in test [2] was 2.57.
